About 79,000 compounds went through this panel and 15% of them were active in at least one assay; those are over-represented in the sample as a whole. A number with no mark means an inactive call. Calls of active or inactive are those of the source. No stated cut-off is given here; in the data, active means growth inhibition above about 70%; inactive means the rest.

The nature of experiment [1]: NCI Yeast Anticancer Drug Screen. Data for the rad50 strain (AID 155).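 Further: 0% = growth of vehicle-only cultures of the same strain.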 Conditions: S. cerevisiae rad50 strain growth inhibition; at 50.0 µM; active compounds read high. In short, it runs like this: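 DNA repair mutant yeast, compound exposure, growth read-out; inhibition is taken relative to vehicle.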
Experiment [2] can be described thus: NCI Yeast Anticancer Drug Screen. Data for the mec2-1 strain (AID 157). Conditions: S. cerevisiae mec2-1 strain, at 50.0 µM, active compounds read high. In short, it runs like this:
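Readout is yeast growth inhibition, normalised to vehicle-treated controls, in the mec2-1 strain exposed to compound.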

The nature of experiment [3]: NCI Yeast Anticancer Drug Screen. Data for the sgs1 mgt1 strain (AID 161).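 Further: 0% = growth of cultures given vehicle only.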 Conditions: S. cerevisiae sgs1 mgt1 strain, at 50.0 µM, active compounds read high. In short, it runs like this:
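This yeast growth screen uses a strain with defined DNA-repair lesions; compound-treated growth is compared with vehicle-treated growth.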

Experiment [4] is described as follows: NCI Yeast Anticancer Drug Screen. Data for the cln2 rad14 strain (AID 165).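 Further: 0% = growth equal to vehicle treated cultures.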 Conditions: S. cerevisiae cln2 rad14 strain, at 50.0 µM, active compounds read high. In short, it runs like this: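 Relative to vehicle controls, growth inhibition of compound-treated cln2 rad14 yeast was recorded.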
Experiment [5] can be described thus: NCI Yeast Anticancer Drug Screen. Data for the bub3 strain (AID 167). Conditions: S. cerevisiae bub3 mutant strain, at 50.0 µM, active compounds read high. Put shortly: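 In this screen, a yeast mutant lacking normal mitotic checkpoint function is challenged with compound. Relative growth versus vehicle gives the inhibition value.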
Experiment [6] can be described thus: NCI Yeast Anticancer Drug Screen. Data for the mlh1 rad18 strain (AID 175). Conditions: S. cerevisiae mlh1 rad18 strain growth inhibition; at 50.0 µM; active compounds read high. Put shortly:
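Test agents were incubated with a yeast strain of defined genotype (DNA damage repair defect). Inhibition of growth was derived by comparison with vehicle-exposed cultures.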

`c1ccc(C2=NCCc3cc4c(cc32)OCO4)cc1`: the growth inhibition is 3.35% in experiment [1]; 0.7% in experiment [2]; 7.8% in experiment [3]; 10.1% in experiment [4]; 13.2% in experiment [5]; 9.4% in experiment [6].

As for `N#Cc1cccc(CC(O)(c2ccccc2)c2ccccc2)c1`, the growth inhibition was 19.6% in experiment [1]; 19.9% in experiment [2]; 5.1% in experiment [3]; 11% in experiment [4]; 20.5% in experiment [5]; 18.4% in experiment [6].

As to `CCCCC/C(C)=C\C(=O)O`, the growth inhibition in experiment [1] was 8.95%; in experiment [2] it was 9.4%; in experiment [3] it was 7.25%; in experiment [4], -14.2%; in experiment [5] it was -2.4%; in experiment [6], 5.35%.

As for `Cn1c(=O)c2c(nc(C(=N)SCC(=O)O)n2C)n(C)c1=O`, the growth inhibition in experiment [1] was 3.1%; in experiment [2], 16.4%; in experiment [3], 15.8%; in experiment [4] it was 55%; in experiment [5] it was -44.8%; in experiment [6], 3.8%.

In the case of `COC(=O)C(CCS(=O)(=O)CC(=O)C(=O)Nc1cccc(C(C)=O)c1)C(=O)OC`, the growth inhibition in experiment [1] was -12.6%; in experiment [2], -15.1%; in experiment [3], -16.1%; in experiment [4], -17.1%; in experiment [5], -26.2%; in experiment [6] it was -5.95%.

On to `Cc1nc(N)[nH]c(=O)c1CCCNc1ccc(CCCCCCC2(CCl)OCCO2)cc1`, for which the growth inhibition in experiment [1] is 12.4%; in experiment [2] it was -0.15%; in experiment [3], 1.45%; in experiment [4] it was 2.9%; in experiment [5], 17.4%; in experiment [6], -9.4%.

Turning to `NC(=O)c1nc(C2OC(CO)C(O)C2O)cs1` (stereo unspecified), the growth inhibition in experiment [1] is -0.7%; in experiment [2], -1.2%; in experiment [3], -2.25%; in experiment [4], -27.9%; in experiment [5], 6.75%; in experiment [6], 0.15%.

For `CCCOC(=O)NC(C)C(=O)NC(CCC(=O)NC(CCCC(N)C(=O)O)C(=O)NC(C)C(=O)O)C(=O)O` (stereo unspecified), the growth inhibition was -20.8% in experiment [1]; -19.9% in experiment [2]; -37.6% in experiment [3]; -9.25% in experiment [4]; 21.6% in experiment [5]; -10.8% in experiment [6].

In the case of `CNC(=O)C1NCCc2cc(OC)c(OC)cc21` (stereo unspecified), the growth inhibition in experiment [1] is 21.9%; in experiment [2] it was -22%; in experiment [3] it was 20.7%; in experiment [4], 13.2%; in experiment [5], 10.4%; in experiment [6], 20.6%.

Turning to `COC(=O)C1C(C(=O)OC)C2N(c3ccccc3)C=NN2C1C(=O)c1ccccc1` (stereo unspecified), the growth inhibition in experiment [1] is -62.2%; in experiment [2] it was -10.2%; in experiment [3], -16%; in experiment [4], -3.65%; in experiment [5] it was 5.05%; in experiment [6] it was -4.65%.

For the compound `COc1ccc(-n2c(=O)c(N=Nc3ccccc3Cl)c(O)n(-c3ccccc3OC)c2=S)cc1`, the growth inhibition in experiment [1] was 22.4%; in experiment [2], 4.65%; in experiment [3] it was 33.2%; in experiment [4], -33.1%; in experiment [5] it was 2.2%; in experiment [6], 3.2%.

Take `CC(=O)Oc1cccc2c1C(=O)c1ccccc1C2=O`: the growth inhibition in experiment [1] was 30%; in experiment [2], 5.3%; in experiment [3], 22.4%; in experiment [4], -4.2%; in experiment [5], 11.3%; in experiment [6] it was -10%.

For `CSc1cc2c(cc1N)C(=O)c1ccccc1-2`, the growth inhibition in experiment [1] is 12.5%; in experiment [2], 2.45%; in experiment [3], 7.4%; in experiment [4], -24.1%; in experiment [5], -13.1%; in experiment [6], 12.9%.

As for `CC(C)CCC1(C2CCOCC2)NC(=O)NC1=O` (stereo unspecified), the growth inhibition in experiment [1] is -9.85%; in experiment [2], -6.6%; in experiment [3], -4.85%; in experiment [4], -26.6%; in experiment [5], -7.55%; in experiment [6], 0.95%.

Consider `N#CC1(c2nc3ccccc3o2)C(=O)C(=O)N(C2C3CC4CC(C3)CC2C4)C(=O)C1=O` (stereo unspecified), for which the growth inhibition was -8.65% in experiment [1]; 6.05% in experiment [2]; -39.1% in experiment [3]; 16.2% in experiment [4]; -5.75% in experiment [5]; -9.35% in experiment [6].

Turning to `O=C(CCCCCCCCC(=O)OCCCn1cc(C(=O)NC(=O)OCc2ccccc2)c(=O)[nH]c1=O)OCCCn1cc(C(=O)NC(=O)OCc2ccccc2)c(=O)[nH]c1=O`, the growth inhibition was -28.6% in experiment [1]; -41.7% in experiment [2]; -25.6% in experiment [3]; 1.7% in experiment [4]; -24.2% in experiment [5]; -36.8% in experiment [6].

Consider `Nc1ccc(/C=C\C(=O)c2ccccc2)cc1`, for which the growth inhibition in experiment [1] is 16.4%; in experiment [2] it was 1.05%; in experiment [3], 12.1%; in experiment [4], 12.6%; in experiment [5], 4.25%; in experiment [6], 17.4%.

Take `Cc1ncc([N+](=O)[O-])n1CCNC(=O)CCC(=O)NCCCn1ccnc1[N+](=O)[O-]`: the growth inhibition was -16.1% in experiment [1]; -22.9% in experiment [2]; -1.45% in experiment [3]; 21.7% in experiment [4]; -31.8% in experiment [5]; 14.9% in experiment [6].

As to `CC(COC(=O)c1ccc(N)cc1)NC1CCCCC1` (stereo unspecified), the growth inhibition in experiment [1] is -8.2%; in experiment [2], 1.1%; in experiment [3], 19.6%; in experiment [4], 13.7%; in experiment [5], -2.25%; in experiment [6], -16.6%.

`CC(C(c1ccccc1)C(Br)C(=O)c1ccccc1)[N+](=O)[O-]` (stereo unspecified): the growth inhibition in experiment [1] was 96.5% (active); in experiment [2] it was 93.2% (active); in experiment [3] it was 95% (active); in experiment [4], 87.3% (active); in experiment [5], 96.5% (active); in experiment [6], 94.7% (active).

As to `Cc1ccccc1NC(=S)NN`, the growth inhibition in experiment [1] is 22.2%; in experiment [2] it was 14.7%; in experiment [3], 14.1%; in experiment [4], 16.6%; in experiment [5], 11.9%; in experiment [6] it was 12.3%.

(Values after PubChem BioAssay (NCI).)
